Measurements reported in PubChem BioAssay (EPA / NIEHS).
“And” between values parts separate entries of the source, which are not always exact repeats. Equal values may be shown once. More than one record can exist for a structure, and the calls need not agree. The source made the active and inactive calls. Rule for the calls: active = hit-call score of the fitted dose curve at least 0.9, where 1 is the maximum; inactive = score below 0.9.

Legend:
[1] = BSK_BF4T_SRB: Viability Assessment in the BioMAP Diversity Plus: BF4T Assay (AID 2284274); conditions: primary human bronchial epithelial cells with fibroblasts
In short: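 Co-culture of human bronchial epithelial cells and dermal fibroblasts (BioMAP BF4T) exposed 24 h. Total protein by sulforhodamine B staining (0.1% SRB after 10% TCA fixation, 560 nm) in parallel cultures; fitted vs DMSO.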

[2] = read-out: urokinase Plasminogen Activator (uPA), PLAU (gene 5328); assay: BSK_BF4T_uPA: BioMAP Diversity Plus: BF4T Assay for urokinase Plasminogen Activator (uPA) Biomarker Activity (AID 2284275); conditions: primary human bronchial epithelial cells with fibroblasts
In short: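 Co-culture of human bronchial epithelial cells and dermal fibroblasts; uPA quantified by ELISA 24 hours after dosing, fitted relative to DMSO. Parallel SRB total-protein staining assessed overt cytotoxicity.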

[3] = read-out: Interleukin-8 (IL8), CXCL8 (gene 3576); assay: BSK_IMphg_IL8: BioMAP Diversity Plus: IMphg Assay for Interleukin-8 (IL8) Biomarker Activity (AID 2284277); conditions: primary human endothelial cells with macrophages
In short: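 Co-culture of human venular endothelial cells and macrophages exposed to chemicals for 24 h; IL-8 quantified by ELISA and compared against the DMSO baseline, with SRB total-protein staining in parallel cultures for cytotoxicity.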

[4] = read-out: Intercellular Adhesion Molecule 1 (ICAM1), ICAM1 (gene 3383); assay: BSK_BE3C_ICAM1: BioMAP Diversity Plus: BE3C Assay for Intercellular Adhesion Molecule 1 (ICAM1) Biomarker Activity (AID 2284278); conditions: primary human bronchial epithelial cells;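 note: cell-surface ICAM-1 protein level quantified by ELISA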
In short: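 Human primary bronchial epithelial cultures; compound added; 24 h incubation; cell-surface ICAM-1 measured by ELISA; signal increase fitted relative to DMSO negative control.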

[5] = read-out: Interferon-inducible T-cell alpha chemoattractant (ITAC), CXCL11 (gene 6373); assay: BSK_BE3C_ITAC: BioMAP Diversity Plus: BE3C Assay for Interferon-inducible T-cell alpha chemoattractant (ITAC) Biomarker Activity (AID 2284279); conditions: primary human bronchial epithelial cells
In short: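 ELISA read-out of I-TAC after 24 h chemical dosing of human lung primary bronchial epithelial cells; gain-of-signal fit vs DMSO baseline. Parallel SRB total-protein staining (0.1% SRB, 10% TCA fixation, 560 nm) assessed cytotoxicity.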

[6] = read-out: Interleukin-8 (IL8), CXCL8 (gene 3576); assay: BSK_BE3C_IL8: BioMAP Diversity Plus: BE3C Assay for Interleukin-8 (IL8) Biomarker Activity (AID 2284280); conditions: primary human bronchial epithelial cells
In short: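 ELISA read-out of IL-8 in human lung bronchial epithelial primary cell cultures, 24 h post-dosing; endpoint analysed as signal increase relative to DMSO baseline.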

[7] = read-out: Epidermal growth factor receptor (EGFR), EGFR (gene 1956); assay: BSK_BE3C_EGFR: BioMAP Diversity Plus: BE3C Assay for Epidermal growth factor receptor (EGFR) Biomarker Activity (AID 2284281); conditions: primary human bronchial epithelial cells
In short: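 Primary human lung bronchial epithelial cells; compound, 24 h; EGFR measured by ELISA; positive-direction fit vs DMSO baseline.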

KRT18 (gene 3875) = assay: BSK_BE3C_Keratin818: BioMAP Diversity Plus: BE3C Assay for Keratin 818 Biomarker Activity (AID 2284282); conditions: primary human bronchial epithelial cells
In short: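 Chemicals are added to human lung bronchial epithelial primary cells (BE3C system) and incubated 24 h. Keratin 8/18 is then measured by ELISA, with parallel SRB total-protein staining gauging overt cytotoxicity.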

[8] = read-out: Matrix Metallopeptidase 9 (MMP9), MMP9 (gene 4318); assay: BSK_BE3C_MMP9: BioMAP Diversity Plus: BE3C Assay for Matrix Metallopeptidase 9 (MMP9) Biomarker Activity (AID 2284283); conditions: primary human bronchial epithelial cells
In short: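 Cells were dosed, incubated 24 h, then assayed for MMP-9 by ELISA; activity was fitted upward against DMSO. The system used human lung primary bronchial epithelial cells, with SRB total-protein staining run alongside for cytotoxicity.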

[9] = read-out: Plasminogen activator inhibitor-1 (PAI1), SERPINE1 (gene 5054); assay: BSK_CASM3C_PAI1: BioMAP Diversity Plus: CASM3C Assay for Plasminogen activator inhibitor-1 (PAI1) Biomarker Activity (AID 2284284); conditions: primary human coronary artery smooth muscle cells;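 note: PAI-1 protein level measured by ELISA 24 h after dosing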
[10] = read-out: Monocyte Chemoattractant Protein-1 (MCP1), CCL2 (gene 6347); assay: BSK_hDFCGF_MCP1: BioMAP Diversity Plus: hDFCGF Assay for Monocyte Chemoattractant Protein-1 (MCP1) Biomarker Activity (AID 2284285); conditions: primary human foreskin fibroblasts
In short: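 Human foreskin fibroblasts (hDFCGF system) were exposed to compound and secreted MCP-1 was measured by ELISA after 24 hours. Activity was fitted relative to DMSO. Cytotoxicity was checked by SRB total-protein staining in parallel cultures.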

[11] = read-out: Vascular cell adhesion molecule 1 (VCAM1), VCAM1 (gene 7412); assay: BSK_IMphg_VCAM1: BioMAP Diversity Plus: IMphg Assay for Vascular cell adhesion molecule 1 (VCAM1) Biomarker Activity (AID 2284286); conditions: primary human endothelial cells with macrophages
In short: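 Human venular endothelial cells co-cultured with macrophages; VCAM-1 quantified by ELISA 24 h after dosing, fitted in the positive direction against DMSO. Cytotoxicity was checked in parallel cultures by SRB total-protein staining (0.1% SRB after 10% TCA fixation, 560 nm).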

[12] = read-out: Intercellular Adhesion Molecule 1 (ICAM1), ICAM1 (gene 3383); assay: BSK_hDFCGF_ICAM1: BioMAP Diversity Plus: hDFCGF Assay for Intercellular Adhesion Molecule 1 (ICAM1) Biomarker Activity (AID 2284287); conditions: primary human foreskin fibroblasts
In short: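 Primary human foreskin fibroblasts (hDFCGF system) dosed with chemical; ICAM-1 quantified by ELISA at 24 h relative to DMSO. Parallel SRB total-protein staining to assess overt cytotoxicity.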

CD40, CD40 (gene 958) = assay: BSK_IMphg_CD40: BioMAP Diversity Plus: IMphg Assay for CD40 Biomarker Activity (AID 2284288); conditions: primary human endothelial cells with macrophages
In short: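 Venular endothelial cells co-cultured with macrophages (human primary), CD40 measured by ELISA 24 h after dosing. Positive-direction fit vs DMSO baseline; cytotoxicity tracked by SRB total-protein staining in parallel cultures.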

[13] = read-out: TIMP metallopeptidase inhibitor 2 (TIMP2), TIMP2 (gene 7077); assay: BSK_hDFCGF_TIMP2: BioMAP Diversity Plus: hDFCGF Assay for TIMP metallopeptidase inhibitor 2 (TIMP2) Biomarker Activity (AID 2284289); conditions: primary human foreskin fibroblasts
In short: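 Primary human foreskin fibroblasts in the hDFCGF system, dosed for 24 h; TIMP-2 level measured by ELISA, fitted in the positive direction against DMSO; cytotoxicity checked in parallel by sulforhodamine B total protein staining.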

[14] = read-out: E-selectin (Homo sapiens) (UniProt P16581); assay: BSK_IMphg_ESelectin: BioMAP Diversity Plus: IMphg Assay for Eselectin Biomarker Activity (AID 2284291); conditions: primary human endothelial cells with macrophages
In short: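 Human venular endothelial cell–macrophage co-culture, E-selectin measured by ELISA 24 h after chemical dosing. Signal fitted in the positive direction against DMSO as negative control and baseline.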

[15] = BSK_IMphg_SRB: Viability Assessment in the BioMAP Diversity Plus: IMphg Assay (AID 2284292); conditions: primary human endothelial cells with macrophages;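 note: measured one day after compound addition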
In short: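 Human venular endothelial cells with macrophages, 24 h after chemical dosing; total protein by 0.1% SRB staining after 10% TCA fixation, read at 560 nm. Positive-direction fitting versus DMSO baseline.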

[16] = read-out: Plasminogen Activator Inhibitor-1 (PAI1), SERPINE1 (gene 5054); assay: BSK_BF4T_PAI1: BioMAP Diversity Plus: BF4T Assay for Plasminogen Activator Inhibitor-1 (PAI1) Biomarker Activity (AID 2284273); conditions: primary human bronchial epithelial cells with fibroblasts
In short: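 Co-culture of human bronchial epithelial cells and dermal fibroblasts exposed to compound for 24 h. PAI-1 measured by ELISA; activity fitted in positive direction versus DMSO. Parallel SRB staining assessed overt cytotoxicity.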

[17] = read-out: Matrix Metallopeptidase 9 (MMP9), MMP9 (gene 4318); assay: BSK_BF4T_MMP9: BioMAP Diversity Plus: BF4T Assay for Matrix Metallopeptidase 9 (MMP9) Biomarker Activity (AID 2284276); conditions: primary human bronchial epithelial cells with fibroblasts
In short: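 Co-culture of human bronchial epithelial cells and dermal fibroblasts dosed for 24 h; MMP-9 quantified by ELISA and fitted upward versus DMSO. Cytotoxicity monitored in parallel cultures by SRB total-protein staining at the biomarker time point.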

Measured: AC50

Chain of E-selectin (Homo sapiens) (P16581 whole entry, looked up): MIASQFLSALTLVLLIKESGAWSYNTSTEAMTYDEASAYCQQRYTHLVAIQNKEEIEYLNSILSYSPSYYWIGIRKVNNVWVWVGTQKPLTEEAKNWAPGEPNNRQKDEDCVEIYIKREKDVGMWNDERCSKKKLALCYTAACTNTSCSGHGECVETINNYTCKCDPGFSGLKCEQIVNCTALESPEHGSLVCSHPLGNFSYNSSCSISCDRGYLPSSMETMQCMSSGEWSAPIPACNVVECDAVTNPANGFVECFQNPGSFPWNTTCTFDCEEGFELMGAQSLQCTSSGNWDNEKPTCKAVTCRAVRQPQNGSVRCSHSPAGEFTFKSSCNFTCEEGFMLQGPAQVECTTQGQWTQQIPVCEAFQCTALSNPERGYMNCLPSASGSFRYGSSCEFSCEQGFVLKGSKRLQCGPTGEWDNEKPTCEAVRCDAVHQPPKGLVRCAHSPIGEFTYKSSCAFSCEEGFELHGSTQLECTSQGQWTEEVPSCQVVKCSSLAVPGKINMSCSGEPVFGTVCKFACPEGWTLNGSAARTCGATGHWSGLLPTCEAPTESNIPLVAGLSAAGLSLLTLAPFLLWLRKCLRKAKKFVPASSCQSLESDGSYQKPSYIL

C[Si](Cl)(Cl)CCC(F)(F)C(F)(F)C(F)(F)C(F)(F)C(F)(F)C(F)(F)F
inactive: [1] | [2] | [3] | [4] | [5] | [6] | [7] | KRT18 (gene 3875) | [8] | [9] | [10] | [11] | [12] | CD40, CD40 (gene 958) | [13] | [14] | [15]
active: [10] 0.441 µM | [12] 2.46 µM | [13] 236 nM

NC(=O)C(F)(F)C(F)(F)C(F)(F)C(F)(F)C(N)=O
inactive: [1] | [2] | [3] | [4] | [5] | [6] | [7] | KRT18 (gene 3875) | [8] | [9] | [10] | [11] | [12] | CD40, CD40 (gene 958) | [13]
active: [12] 17.6 µM | [13] 220 nM

OCC(O)CC(F)(F)C(F)(F)C(F)(F)C(F)(F)C(F)(F)C(F)(F)C(F)(F)C(F)(F)F (configuration not stated)
inactive: [16] | [1] | [2] | [3] | [4] | [5] | [6] | [7] | KRT18 (gene 3875) | [9] | [10] | [11] | [12] | CD40, CD40 (gene 958) | [13]

C=CC(=O)OCCC(F)(F)C(F)(F)C(F)(F)C(F)(F)F
inactive: [1] | [2] | [17] | [3] | [4] | [5] | [6] | [7] | KRT18 (gene 3875) | [8] | [9] | [10] | [11] | CD40, CD40 (gene 958) | [13] | [15]
active: [10] 20.3 µM | [12] 30 µM and 38.2 µM | [13] 2550 nM

NC(=O)C(F)(F)C(F)(F)C(F)(F)C(F)(F)C(F)(F)C(F)(F)C(F)(F)F
inactive: [1] | [2] | [3] | [4] | [5] | [6] | [7] | KRT18 (gene 3875) | [8] | [9] | [10] | [11] | [12] | CD40, CD40 (gene 958) | [13] | [14]
